Common to all, as to test: log2 fold change, soluble protein after heating vs DMSO (PISA); higher = thermal stabilisation; K562 lysate, 10 uM; active = over 0.2 and 3.5 SD of the protein, either way, in both replicates (recomputed)
Compound in assay [1]: C1=CC=C(C=C1)[C@H](COC2=CC3=C(C=C2)NC(=O)N3)NC(=O)C4=CC=CN(C4=O)CC5=CC(=C(C=C5)F)F
In outline: (§1)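 Log-two fold change in thermal stability relative to solvent controls is reported from duplicates. For each sample, crude K562 extract from dounce-homogenised pellets in PBS pH 7.4 with 1 mM MgCl2, at 1 mg/mL protein, was treated with 10 μM compound for 30 min. Aliquots heated for 3 min across 48°C-58°C were pooled, brought to 0.5% NP-40 at 4°C and cleared at 21,000xg for 90 min. The supernatant was quantified by TMTpro 16plex LC-MS/MS with channel sums equalised.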

Compound in assay [2]: CC1=C(SC2=C1C(=N[C@H](C3=NN=C(N32)C)CC(=O)N)C4=CC=C(C=C4)Cl)C
In a few lines:
as §1

Compound in assay [3]: CC1=C2C(=CC=C1)N=C(N(C2=O)C3=CC=CC=C3C)CN4C=NC5=C(N=CN=C54)N
In a few lines: as §1

Compound in assay [4]: Cc1sc2c(c1C)C(c1ccc(Cl)cc1)=N[C@@H](CC(=O)OC(C)(C)C)c1nnc(C)n1-2
In a few lines:
as §1

Compound in assay [5]: c1ccc([C@@H]2C[C@H]2NC2CCNCC2)cc1
In a few lines:
as §1

Of roughly 8,800 targets only a part is listed; those with a hit were picked by preference. About 0.5% of all pairs of compound and target were hits. Values without a mark were called inactive.

UniProt P18440, sequence (P18440 whole entry, looked up): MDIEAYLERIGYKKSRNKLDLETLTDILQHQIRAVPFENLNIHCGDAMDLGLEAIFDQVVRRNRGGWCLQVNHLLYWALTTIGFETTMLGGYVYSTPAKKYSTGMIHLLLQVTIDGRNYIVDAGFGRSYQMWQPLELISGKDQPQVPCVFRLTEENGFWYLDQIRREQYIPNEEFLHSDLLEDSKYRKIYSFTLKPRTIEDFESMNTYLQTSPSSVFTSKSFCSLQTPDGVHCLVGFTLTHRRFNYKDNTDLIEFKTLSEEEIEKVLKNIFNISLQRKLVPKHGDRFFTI
UniProt Q0ZGT2, sequence (Q0ZGT2 whole entry, looked up): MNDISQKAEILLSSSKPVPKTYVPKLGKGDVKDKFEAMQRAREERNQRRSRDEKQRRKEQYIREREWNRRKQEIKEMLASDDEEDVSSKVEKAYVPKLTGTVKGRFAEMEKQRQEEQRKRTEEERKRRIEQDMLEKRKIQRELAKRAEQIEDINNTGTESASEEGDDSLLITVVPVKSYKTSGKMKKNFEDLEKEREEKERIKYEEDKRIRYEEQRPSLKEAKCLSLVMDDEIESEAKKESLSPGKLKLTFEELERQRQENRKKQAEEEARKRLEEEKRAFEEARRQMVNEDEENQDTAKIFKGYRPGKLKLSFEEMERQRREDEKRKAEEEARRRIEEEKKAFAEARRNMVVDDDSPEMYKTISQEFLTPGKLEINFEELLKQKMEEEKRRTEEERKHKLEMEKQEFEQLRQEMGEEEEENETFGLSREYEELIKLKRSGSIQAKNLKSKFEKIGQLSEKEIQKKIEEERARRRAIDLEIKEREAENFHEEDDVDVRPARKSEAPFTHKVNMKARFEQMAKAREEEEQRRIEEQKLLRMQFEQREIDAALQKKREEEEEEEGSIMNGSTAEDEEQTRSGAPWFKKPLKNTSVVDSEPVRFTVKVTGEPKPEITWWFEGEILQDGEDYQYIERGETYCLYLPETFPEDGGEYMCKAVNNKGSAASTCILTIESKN
UniProt Q9H857, sequence (Q9H857 whole entry, looked up): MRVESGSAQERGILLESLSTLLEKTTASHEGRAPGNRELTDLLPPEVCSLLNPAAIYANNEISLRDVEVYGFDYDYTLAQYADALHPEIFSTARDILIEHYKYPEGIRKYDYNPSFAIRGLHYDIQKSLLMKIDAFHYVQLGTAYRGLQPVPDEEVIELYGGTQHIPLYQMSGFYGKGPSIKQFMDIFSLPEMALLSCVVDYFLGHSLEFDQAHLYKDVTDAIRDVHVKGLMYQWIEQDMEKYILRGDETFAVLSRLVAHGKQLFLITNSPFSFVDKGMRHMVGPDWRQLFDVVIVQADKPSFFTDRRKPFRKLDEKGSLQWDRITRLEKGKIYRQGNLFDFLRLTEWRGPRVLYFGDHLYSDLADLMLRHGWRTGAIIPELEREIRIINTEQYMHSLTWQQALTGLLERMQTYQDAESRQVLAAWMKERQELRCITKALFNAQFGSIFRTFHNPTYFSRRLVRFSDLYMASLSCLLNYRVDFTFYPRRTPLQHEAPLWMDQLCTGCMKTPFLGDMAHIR
UniProt O76041, sequence (O76041 whole entry, looked up): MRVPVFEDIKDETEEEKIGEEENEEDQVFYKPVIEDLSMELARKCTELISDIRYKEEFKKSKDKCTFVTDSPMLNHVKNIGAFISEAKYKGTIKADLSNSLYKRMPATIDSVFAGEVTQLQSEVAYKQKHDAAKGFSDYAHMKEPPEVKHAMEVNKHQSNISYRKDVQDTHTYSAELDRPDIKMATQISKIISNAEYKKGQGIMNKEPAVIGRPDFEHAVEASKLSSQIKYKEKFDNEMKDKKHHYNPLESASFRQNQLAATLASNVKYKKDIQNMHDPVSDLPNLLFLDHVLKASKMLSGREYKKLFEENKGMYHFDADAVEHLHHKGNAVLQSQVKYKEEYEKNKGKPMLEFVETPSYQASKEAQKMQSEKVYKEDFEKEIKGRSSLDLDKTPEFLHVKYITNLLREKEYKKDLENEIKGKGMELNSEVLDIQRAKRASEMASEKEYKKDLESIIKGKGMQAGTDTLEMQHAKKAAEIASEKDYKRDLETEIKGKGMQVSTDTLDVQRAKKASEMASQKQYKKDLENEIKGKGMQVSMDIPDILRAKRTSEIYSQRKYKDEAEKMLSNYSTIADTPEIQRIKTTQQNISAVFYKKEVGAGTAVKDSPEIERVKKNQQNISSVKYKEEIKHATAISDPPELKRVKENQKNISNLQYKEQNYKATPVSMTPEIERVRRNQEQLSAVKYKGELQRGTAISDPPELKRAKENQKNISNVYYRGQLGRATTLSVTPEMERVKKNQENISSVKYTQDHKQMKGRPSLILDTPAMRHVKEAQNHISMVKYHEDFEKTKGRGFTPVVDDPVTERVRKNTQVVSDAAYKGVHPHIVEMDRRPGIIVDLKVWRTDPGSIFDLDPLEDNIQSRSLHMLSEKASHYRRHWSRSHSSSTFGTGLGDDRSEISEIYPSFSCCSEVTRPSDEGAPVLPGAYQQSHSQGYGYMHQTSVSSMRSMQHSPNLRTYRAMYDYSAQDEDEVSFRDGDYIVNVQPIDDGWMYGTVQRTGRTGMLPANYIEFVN
UniProt O00483, sequence (O00483 whole entry, looked up): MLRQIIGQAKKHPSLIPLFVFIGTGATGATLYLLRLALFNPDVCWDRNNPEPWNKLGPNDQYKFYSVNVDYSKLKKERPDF
UniProt Q86UW6, sequence (Q86UW6 whole entry, looked up): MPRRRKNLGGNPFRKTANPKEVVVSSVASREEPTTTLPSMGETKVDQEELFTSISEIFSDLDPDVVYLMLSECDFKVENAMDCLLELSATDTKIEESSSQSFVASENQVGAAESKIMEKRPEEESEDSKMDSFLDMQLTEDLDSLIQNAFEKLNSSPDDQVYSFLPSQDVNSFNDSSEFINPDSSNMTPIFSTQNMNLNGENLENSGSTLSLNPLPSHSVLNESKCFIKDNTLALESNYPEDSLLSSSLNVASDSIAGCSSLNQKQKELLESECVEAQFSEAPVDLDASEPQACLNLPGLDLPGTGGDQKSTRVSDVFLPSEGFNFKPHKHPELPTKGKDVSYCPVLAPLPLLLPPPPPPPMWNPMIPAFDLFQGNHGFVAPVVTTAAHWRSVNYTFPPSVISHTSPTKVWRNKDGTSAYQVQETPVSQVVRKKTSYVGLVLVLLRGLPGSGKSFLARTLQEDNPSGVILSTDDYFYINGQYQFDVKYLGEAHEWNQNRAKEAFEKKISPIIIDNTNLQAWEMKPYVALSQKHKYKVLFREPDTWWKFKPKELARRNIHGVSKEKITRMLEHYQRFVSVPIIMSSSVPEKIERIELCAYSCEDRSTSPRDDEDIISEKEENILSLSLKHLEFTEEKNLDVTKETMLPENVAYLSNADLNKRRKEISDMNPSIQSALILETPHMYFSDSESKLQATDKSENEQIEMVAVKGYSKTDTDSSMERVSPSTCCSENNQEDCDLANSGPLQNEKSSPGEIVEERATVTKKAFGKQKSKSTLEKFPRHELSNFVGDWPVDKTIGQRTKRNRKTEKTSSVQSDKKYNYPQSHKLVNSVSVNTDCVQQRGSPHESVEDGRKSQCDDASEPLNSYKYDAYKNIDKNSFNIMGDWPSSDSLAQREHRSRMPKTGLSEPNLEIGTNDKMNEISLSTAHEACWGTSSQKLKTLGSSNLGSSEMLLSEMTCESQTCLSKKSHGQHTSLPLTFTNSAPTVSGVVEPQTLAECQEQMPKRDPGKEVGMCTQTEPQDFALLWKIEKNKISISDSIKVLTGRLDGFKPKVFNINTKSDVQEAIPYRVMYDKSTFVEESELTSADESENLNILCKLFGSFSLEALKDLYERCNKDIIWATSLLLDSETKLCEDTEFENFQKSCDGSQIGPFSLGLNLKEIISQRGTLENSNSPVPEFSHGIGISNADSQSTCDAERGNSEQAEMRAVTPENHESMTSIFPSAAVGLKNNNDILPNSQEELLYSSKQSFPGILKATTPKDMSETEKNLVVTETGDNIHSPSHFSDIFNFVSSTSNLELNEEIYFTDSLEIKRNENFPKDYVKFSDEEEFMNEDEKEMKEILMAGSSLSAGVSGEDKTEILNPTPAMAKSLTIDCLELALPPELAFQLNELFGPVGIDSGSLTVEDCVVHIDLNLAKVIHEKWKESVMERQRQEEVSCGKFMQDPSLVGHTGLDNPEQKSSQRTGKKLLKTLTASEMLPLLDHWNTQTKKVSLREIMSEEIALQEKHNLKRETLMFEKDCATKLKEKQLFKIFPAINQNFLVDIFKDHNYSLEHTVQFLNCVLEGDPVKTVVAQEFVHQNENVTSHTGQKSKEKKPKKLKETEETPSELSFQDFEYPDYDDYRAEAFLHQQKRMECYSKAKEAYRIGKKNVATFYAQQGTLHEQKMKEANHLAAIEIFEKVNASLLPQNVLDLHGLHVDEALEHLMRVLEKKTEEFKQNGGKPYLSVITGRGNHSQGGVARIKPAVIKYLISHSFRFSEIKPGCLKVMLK
UniProt Q13153, sequence (Q13153 whole entry, looked up): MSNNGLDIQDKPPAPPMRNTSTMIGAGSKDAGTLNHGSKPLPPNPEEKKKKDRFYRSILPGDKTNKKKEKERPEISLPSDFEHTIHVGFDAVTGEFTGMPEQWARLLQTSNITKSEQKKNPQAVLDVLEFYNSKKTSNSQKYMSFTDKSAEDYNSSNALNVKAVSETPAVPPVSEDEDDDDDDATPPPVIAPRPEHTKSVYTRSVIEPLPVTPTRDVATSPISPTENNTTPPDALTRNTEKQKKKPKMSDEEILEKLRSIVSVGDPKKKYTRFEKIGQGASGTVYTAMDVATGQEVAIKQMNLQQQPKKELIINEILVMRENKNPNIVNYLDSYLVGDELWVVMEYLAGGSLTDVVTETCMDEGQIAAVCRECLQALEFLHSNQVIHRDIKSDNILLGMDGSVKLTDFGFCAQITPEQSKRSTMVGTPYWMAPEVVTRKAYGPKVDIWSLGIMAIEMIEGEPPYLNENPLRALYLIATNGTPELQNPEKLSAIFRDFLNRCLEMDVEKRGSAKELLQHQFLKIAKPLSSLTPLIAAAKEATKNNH

For NEBL isoform 2 (UniProt O76041), the log2 fold change is -0.025 in assay [1]; -0.102 in assay [2]; 0.018 in assay [3]; -0.07 in assay [4]; -0.094 in assay [5].

In the case of NCAPD3 (UniProt P42695), the log2 fold change in assay [1] is 0.028; in assay [2], -0.007; in assay [3], 0.046; in assay [4], -0.005; in assay [5], 0.016.

NCAPG (UniProt Q9BPX3): the log2 fold change in assay [1] is -0.031; in assay [2], 0.013; in assay [3], -0.007; in assay [4], 0.013; in assay [5] it was 0.03.

As to NNT (UniProt Q13423), the log2 fold change in assay [1] was -0.005; in assay [2], 0.052; in assay [3], 0; in assay [4], 0.015; in assay [5] it was 0.034.

In the case of MVB12A (UniProt Q96EY5), the log2 fold change in assay [1] is 0.006; in assay [2] it was 0.032; in assay [3], 0.017; in assay [4] it was 0.032; in assay [5], 0.059.

For MYO1C (UniProt O00159), the log2 fold change was -0.025 in assay [1]; -0.038 in assay [2]; -0.051 in assay [3]; -0.025 in assay [4]; 0.033 in assay [5].

In the case of NIPSNAP3A (UniProt Q9UFN0), the log2 fold change was 0.083 in assay [1]; -0.037 in assay [2]; -0.013 in assay [3]; -0.036 in assay [4]; 0.322 (active) in assay [5].

As to NPM3 (UniProt O75607), the log2 fold change in assay [1] was 0.172; in assay [2], -0.045; in assay [3], -0.009; in assay [4], -0.03; in assay [5] it was -0.157.

Turning to NSL1 (UniProt Q96IY1), the log2 fold change is 0.028 in assay [1]; 0.012 in assay [2]; -0.001 in assay [3]; 0.053 in assay [4]; -0.014 in assay [5].

Regarding NCAPD2 (UniProt Q15021), the log2 fold change in assay [1] was -0.023; in assay [2] it was 0.028; in assay [3], 0.026; in assay [4], 0.008; in assay [5], 0.022.

As for NUMB (UniProt P49757), the log2 fold change in assay [1] was 0.001; in assay [2] it was 0.034; in assay [3], 0.009; in assay [4], 0.004; in assay [5], -0.032.

With N4BP2 (UniProt Q86UW6), the log2 fold change in assay [1] is 0.024; in assay [2], 0.04; in assay [3], 0.064; in assay [4] it was -0.022; in assay [5] it was -0.068.

On to PAK1 (UniProt Q13153), for which the log2 fold change was 0.029 in assay [1]; -0.009 in assay [2]; -0.011 in assay [3]; 0.015 in assay [4]; -0.126 in assay [5].

For NGLY1 (UniProt Q96IV0), the log2 fold change is -0.011 in assay [1]; 0.002 in assay [2]; 0.016 in assay [3]; -0.018 in assay [4]; -0.07 in assay [5].

Regarding NDUFA4 (UniProt O00483), the log2 fold change was -0.019 in assay [1]; -0.048 in assay [2]; -0.063 in assay [3]; 0.035 in assay [4]; 0.287 in assay [5].

With NEXN (UniProt Q0ZGT2), the log2 fold change was -0.31 in assay [1]; 0.335 in assay [2]; 0.271 in assay [3]; -0.083 in assay [4]; -0.22 in assay [5].

For NAT1 (UniProt P18440), the log2 fold change in assay [1] was 0.049; in assay [2], -0.021; in assay [3] it was 0.012; in assay [4], 0.015; in assay [5], 0.011.

Regarding MYO1D (UniProt O94832), the log2 fold change is -0.006 in assay [1]; 0.002 in assay [2]; 0.015 in assay [3]; -0.006 in assay [4]; 0.02 in assay [5].

As for MRPL58 (UniProt Q14197), the log2 fold change in assay [1] was 0.011; in assay [2], 0.029; in assay [3], 0.075; in assay [4], -0.002; in assay [5], 0.081.

On to NT5DC2 isoform 2 (UniProt Q9H857), for which the log2 fold change was 0.021 in assay [1]; -0.026 in assay [2]; 0.009 in assay [3]; 0.051 in assay [4]; -0.022 in assay [5].

Consider NUP133 (UniProt Q8WUM0), for which the log2 fold change in assay [1] is 0.05; in assay [2] it was 0.046; in assay [3], 0.014; in assay [4], 0.025; in assay [5] it was -0.052.

Take NDUFS1 isoform 2 (UniProt P28331): the log2 fold change in assay [1] is 0.009; in assay [2] it was -0.003; in assay [3], 0.022; in assay [4], 0.013; in assay [5] it was 0.035.

MYCBP2 (UniProt O75592): the log2 fold change is -0.006 in assay [1]; -0.003 in assay [2]; 0.017 in assay [3]; 0.005 in assay [4]; -0.005 in assay [5].

For OSBPL6 isoform 5 (UniProt Q9BZF3), the log2 fold change in assay [1] was 0.014; in assay [2] it was -0.023; in assay [3], 0.02; in assay [4], 0.023; in assay [5], -0.087.

The values are drawn from the supplement of paper PMC10849652.
